Experimental findings from PubChem BioAssay are described below.

The source made the active and inactive calls.

Test [1] has as its system Plasmodium falciparum Sir2 (PF13_0152, Sir2A). Kind of test: Plasmodium falciparum Sir2A binding compounds – biochemical, small-molecule microarray, 635 nm fluorescence, primary screen (AID 1098).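 Further: score merges spot fluorescence intensity with its signal-to-noise ratio.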 To be noted: fluorescence 635 nm, higher = more signal.
Test [2] in a line: probe aDKK1 binding to arrayed compounds – biochemical, biotinylated probe, 635/667 nm fluorescence, primary screen (AID 1099).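 Further: score merges 667nm spot fluorescence with signal to noise across triplicate slides; reference of the scale not given here.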 The following applies: small-molecule microarray, higher = more signal.
Test [3] is described as follows: probe aCHRDL2 binding to arrayed compounds – biochemical, biotinylated probe, 635/667 nm fluorescence, primary screen (AID 1100). The following applies: small-molecule microarray, higher = more signal.
Test [4] can be described thus: change in splice reporter luminescence, either direction, cell-based, HEK293, spliceosome inhibition project, primary screen (AID 1101).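 Further: HEK293 cells carrying a splicing-competent luciferase reporter gene; test concentration not given here.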 To be noted: HEK293 splicing luciferase reporter, 24 h, higher = more signal, called active from +8 up or from −8 down. In general terms: In a reporter assay the amount or activity of a reporter protein is the signal.
The target in test [5] is Fibroblast growth factor 10 (Homo sapiens) (UniProt O15520). Kind of test: compounds binding fibroblast growth factor 10 – biochemical, small-molecule microarray, 635 nm fluorescence, primary screen (AID 1102). The following applies: FGF10 binding, fluorescence 635 nm, higher = more signal.
In test [6] the test system is glycogen synthase kinase-3 (GSK3A per assay name; protocol says GSK3B). Kind of test: compounds binding glycogen synthase kinase-3 – biochemical, small-molecule microarray, 635 nm fluorescence, GSK3A, primary screen (AID 1103). Further: the record names both GSK3A and GSK3B. To be noted: fluorescence 635 nm, higher = more signal.
In test [7] the target is Epidermal growth factor receptor (Homo sapiens) (UniProt P00533). Briefly: compounds binding epidermal growth factor receptor – biochemical, small-molecule microarray, 635 nm fluorescence, primary screen (AID 1104).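 Further: score merges 667 nm emission intensity with spot signal to noise over triplicate slides.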 The following applies: EGFR binding, higher = more signal.
The target of test [8] is Follistatin-related protein 3 (Homo sapiens) (UniProt O95633). Kind of test: compounds binding follistatin-related protein 3 – biochemical, small-molecule microarray, 635 nm fluorescence, primary screen (AID 1105).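 Further: score merges emission near 667 nm and signal to noise per printed spot across three slides.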 To be noted: FSTL3 binding, higher = more signal.
Test [9] addresses Dickkopf-related protein 1 (Homo sapiens) (UniProt O94907). Briefly: small molecules binding DKK1 protein – biochemical, small-molecule microarray, 635 nm fluorescence scan, primary screen (AID 1106).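 Further: score merges emission near 667 nm with signal to noise over three replicate slides.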 The following applies: higher = more signal.
Test [10] has as its system Inhibin beta A chain (activin A). Briefly: small molecules binding activin A – biochemical, small-molecule microarray, 635 nm fluorescence scan, primary screen (AID 1107).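 Further: mouse activin A protein probed at 4.33 µg/mL on printed slides; score merges bound-protein fluorescence near 667 nm with spot signal-to-noise.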 The following applies: INHBA, higher = more signal.

Sequence of Epidermal growth factor receptor (Homo sapiens) (P00533 whole entry, looked up): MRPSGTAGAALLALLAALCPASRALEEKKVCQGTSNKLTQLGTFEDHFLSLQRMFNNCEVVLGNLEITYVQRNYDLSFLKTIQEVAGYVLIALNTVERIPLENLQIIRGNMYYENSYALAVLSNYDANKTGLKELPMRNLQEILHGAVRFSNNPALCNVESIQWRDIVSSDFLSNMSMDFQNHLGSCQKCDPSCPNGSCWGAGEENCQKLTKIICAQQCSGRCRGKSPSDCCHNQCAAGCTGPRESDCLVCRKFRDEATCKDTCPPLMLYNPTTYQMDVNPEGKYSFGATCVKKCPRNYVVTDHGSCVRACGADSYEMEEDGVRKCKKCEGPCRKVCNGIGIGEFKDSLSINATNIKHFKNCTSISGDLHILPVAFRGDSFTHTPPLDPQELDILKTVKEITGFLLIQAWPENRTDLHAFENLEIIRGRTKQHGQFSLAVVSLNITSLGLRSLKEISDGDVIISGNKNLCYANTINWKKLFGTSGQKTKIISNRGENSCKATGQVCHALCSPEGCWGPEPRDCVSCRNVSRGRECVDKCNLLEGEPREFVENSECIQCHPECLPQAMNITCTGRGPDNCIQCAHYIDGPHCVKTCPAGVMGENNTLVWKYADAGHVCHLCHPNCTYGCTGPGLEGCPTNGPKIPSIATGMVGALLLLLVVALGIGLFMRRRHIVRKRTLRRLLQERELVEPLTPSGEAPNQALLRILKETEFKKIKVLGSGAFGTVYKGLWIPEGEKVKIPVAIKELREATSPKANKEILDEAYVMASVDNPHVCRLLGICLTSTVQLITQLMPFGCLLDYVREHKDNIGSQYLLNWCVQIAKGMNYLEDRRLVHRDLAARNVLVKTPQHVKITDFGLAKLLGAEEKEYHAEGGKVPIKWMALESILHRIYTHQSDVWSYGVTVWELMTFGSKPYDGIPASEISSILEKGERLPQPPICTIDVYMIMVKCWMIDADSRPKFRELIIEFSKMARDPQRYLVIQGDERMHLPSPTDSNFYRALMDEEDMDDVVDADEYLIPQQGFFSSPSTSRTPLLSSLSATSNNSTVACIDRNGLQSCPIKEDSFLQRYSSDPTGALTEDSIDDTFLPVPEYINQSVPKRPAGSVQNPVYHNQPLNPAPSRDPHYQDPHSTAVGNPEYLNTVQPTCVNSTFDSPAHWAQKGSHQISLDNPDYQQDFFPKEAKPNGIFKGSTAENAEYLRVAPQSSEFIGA
Sequence of Dickkopf-related protein 1 (Homo sapiens) (O94907 whole entry, looked up): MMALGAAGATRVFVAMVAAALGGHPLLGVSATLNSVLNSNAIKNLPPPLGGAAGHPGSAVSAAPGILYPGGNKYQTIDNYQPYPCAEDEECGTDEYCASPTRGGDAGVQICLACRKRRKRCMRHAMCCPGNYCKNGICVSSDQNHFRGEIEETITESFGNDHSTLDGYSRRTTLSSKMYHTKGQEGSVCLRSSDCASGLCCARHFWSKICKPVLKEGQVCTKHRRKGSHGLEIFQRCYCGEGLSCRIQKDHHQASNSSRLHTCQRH
Sequence of Follistatin-related protein 3 (Homo sapiens) (O95633 whole entry, looked up): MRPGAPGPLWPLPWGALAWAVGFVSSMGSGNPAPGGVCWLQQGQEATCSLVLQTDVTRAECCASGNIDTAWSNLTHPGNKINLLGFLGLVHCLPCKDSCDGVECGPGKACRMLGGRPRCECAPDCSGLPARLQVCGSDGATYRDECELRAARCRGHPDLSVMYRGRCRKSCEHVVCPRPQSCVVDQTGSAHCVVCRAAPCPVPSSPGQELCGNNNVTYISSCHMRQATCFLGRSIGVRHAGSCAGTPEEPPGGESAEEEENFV
Sequence of Fibroblast growth factor 10 (Homo sapiens) (O15520 whole entry, looked up): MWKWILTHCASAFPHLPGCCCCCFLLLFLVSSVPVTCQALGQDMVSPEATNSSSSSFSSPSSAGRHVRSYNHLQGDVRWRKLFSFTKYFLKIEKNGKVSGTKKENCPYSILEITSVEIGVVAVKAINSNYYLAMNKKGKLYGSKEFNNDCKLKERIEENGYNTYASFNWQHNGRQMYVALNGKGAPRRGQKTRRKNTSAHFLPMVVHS

In the case of `CCC(CC)C(O)C1C=CC2C(=O)N(c3ccccc3)C(=O)C2N1Nc1ccc(C#N)cc1` (stereo not given), the composite z-score stood at 0.82 in test [1]; 1.29 in test [2]; 0.705 in [3]; 0.783 in [5]; 1.27 in test [6]; 0.231 in [7]. Besides, the composite z-score in test [8] was 0.78; in test [9] it was -0.197; in [10], 0.794. Further, in [4], the z-score was 1.22 (inactive).

Consider `N#Cc1ccc(NN2C(C(O)C3CCCCC3)C=CC3C(=O)N(c4ccccc4)C(=O)C32)cc1` (stereo not given), for which the composite z-score is 0.908 in test [1]; 0.458 in [2]; 0.811 in test [3]; 1.09 in test [5]; 1.3 in test [6]; -0.0355 in test [7]. For the same compound, the composite z-score in [8] is 1.28; in test [9] it was -0.547; in test [10], 0.249. Further, the z-score in test [4] was 1.23 (inactive).

For `Cc1c(NC(=O)CC#N)c(=O)n(-c2ccccc2)n1C`, the composite z-score in test [1] is 0.345; in [2] it was -0.274; in [3], -0.47; in test [5] it was 0.118; in test [6], 0.526; in test [7], 0.322. Besides, the values for the composite z-score in test [8], in test [9] and in test [10] were 0.367, 0.273 and -0.256, respectively. Moreover, in test [4], the z-score was 0.933 (inactive).

Take `NC(=O)NCC#Cc1ccc2c(c1)[C@]1(C(=O)N2)[C@H](C(=O)NC[C@H](O)c2ccccc2)[C@H]2C(=O)O[C@H](c3ccccc3)[C@H](c3ccccc3)N2[C@@H]1c1ccc(O)cc1`: the composite z-score in test [1] is 1.23; in [2], 0.0166; in test [3], -0.249; in [5], 0.893; in [6], 0.664; in [7], 0.575. For the same compound, the composite z-score in [8] was 0.553; in [9] it was 0.314; in test [10], 1.72. The z-score in test [4] was 0.37 (inactive).

Turning to `CCCCC=C[C@@H](NC(=O)c1ccco1)c1ccccc1`, the composite z-score in test [1] is 0.276; in test [2], 0.373; in [3], 0.557; in test [5], 0.689; in test [6] it was -0.877; in test [7], 0.12. Moreover, the values for the composite z-score in test [8], in [9] and in [10] were 0.296, 0.0504 and 0.809, respectively. Further, the z-score in test [4] is 0.808 (inactive).

Turning to `NCCCCCCNC(=O)[C@H]1C[C@H]2C(=O)NCC(=O)N2[C@H]1c1cccc(OCCO)c1`, the composite z-score in test [1] worked out at 1.56; in test [2] it was 0.0447; in test [3], 0.161; in [5], 0.641; in test [6], 1.1; in test [7], 0.544. For the same compound, the results for the composite z-score in test [8], in test [9] and in [10] were 0.563, 0.978 and -0.0745, respectively. The z-score in test [4] was -0.283 (inactive).

Take `COCCOC(=O)N1C(=O)[C@@]2(c3cc(C#CCNC(N)=O)ccc31)[C@H](c1ccc(O)cc1)N1[C@H](c3ccccc3)[C@H](c3ccccc3)OC(=O)[C@H]1[C@@H]2C(=O)NC[C@H](O)c1ccccc1`: the composite z-score in test [1] came to 0.193; in [2] it was 0.614; in test [3], 0.689; in [5] it was 1.05; in test [6], 0.727; in [7], 0.222. Also, the figures for the composite z-score in test [8], in test [9] and in [10] were 1.34, 1.52 and 0.342, respectively. In addition, the z-score in [4] is 0.716 (inactive).

Take `COc1ccc(C#Cc2ccc3c(c2)[C@]2(C(=O)N3)[C@H](c3ccc(O)cc3)N3[C@H](c4ccccc4)[C@H](c4ccccc4)OC(=O)[C@H]3[C@@H]2C(=O)N2CCCCCCC2)cc1`: the composite z-score was found to be 1.39 in test [1]; 2.69 in test [2]; 1.52 in test [3]; 1.22 in test [5]; 1.33 in [6]; 1.18 in [7]. For the same compound, the composite z-score is 1.61 in [8], 1.61 in test [9] and 1.78 in test [10]. For the same compound, the z-score in test [4] is -0.844 (inactive).

Turning to `CCC[C@@H]1C=C(C(=O)O)[C@H](c2ccc(C)cc2)N1S(=O)(=O)c1ccc(C)cc1`, the composite z-score was 0.706 in test [1]; 0.36 in test [2]; 0.817 in test [3]; 0.74 in test [5]; 0.415 in test [6]; -0.278 in test [7]. For the same compound, the figures for the composite z-score in test [8], in test [9] and in [10] were 0.192, -0.435 and 0.71, respectively. Moreover, the z-score in [4] is 1.04 (inactive).

For `COC(=O)[C@@]1(Cc2ccc(F)cc2)[C@H]2c3cc(C(=O)N4CCCC4)n(Cc4cccc5ccccc45)c3C[C@H]2CN1C(=O)c1ccccc1`, the composite z-score is 1.53 in test [1]; 0.479 in test [2]; 0.854 in [3]; 0.427 in [5]; -0.423 in test [6]; 0.329 in test [7]. Further, the results for the composite z-score in test [8], in test [9] and in test [10] were 0.286, -0.538 and 0.644, respectively. In addition, in [4], the z-score was -2.29 (inactive).

`C=C(C(=O)CC[C@H](OC(C)=O)c1ccc(OCCO)cc1)C(C)C`: the composite z-score in test [1] was -0.478; in test [2], -0.267; in [3], -0.906; in test [5] it was 1.37; in test [6] it was -0.479; in [7], 0.982. In addition, the composite z-score was 0.876 in test [8], 2.01 in test [9] and -0.0025 in test [10]. The z-score in test [4] is -3.58 (inactive).

With `COCCOC(=O)N1C(=O)[C@@]2(c3cc(C#CCNC(N)=O)ccc31)[C@H](c1ccc(OCCO)cc1)N1[C@H](c3ccccc3)[C@H](c3ccccc3)OC(=O)[C@H]1[C@@H]2C(=O)N1CCc2cc(OC)c(OC)cc2C1`, the composite z-score in [1] was found to be 0.719; in test [2], 0.208; in [3], 0.676; in test [5] it was 0.921; in [6], 0.0059; in test [7], 0.803. For the same compound, the figures for the composite z-score in test [8], in test [9] and in test [10] were 1.17, 0.455 and 0.959, respectively. In addition, the z-score in [4] was 0.911 (inactive).

In the case of `C=CCOC(=O)[C@H]1[C@@H]2C(=O)O[C@@H](c3ccccc3)[C@@H](c3ccccc3)N2[C@@H](c2ccc(OCCOC(=O)[C@@H]3C[C@@H]4C(=O)N5CCC[C@H]5C(=O)N4[C@@H]3c3ccc(O)cc3)cc2)[C@]12C(=O)Nc1ccccc12`, the composite z-score in [1] is 1.53; in test [2], -0.294; in test [3], 0.0807; in test [5] it was 0.629; in test [6], 1.28; in [7], 0.586. The values for the composite z-score in test [8], in test [9] and in test [10] were 1.21, 1.45 and -0.23, respectively. For the same compound, in test [4], the z-score was 0.109 (inactive).

For `COC(=O)[C@@]1(Cc2ccccc2)[C@H]2c3cc(C(=O)N(C)C)n(Cc4cc(C)n(C)n4)c3C[C@H]2CN1C(=O)c1ccccc1`, the composite z-score worked out at 1.32 in test [1]; 0.866 in test [2]; 0.947 in test [3]; 0.0408 in test [5]; 0.764 in test [6]; 0.3 in test [7]. Also, the composite z-score in test [8] was 0.642; in [9], -0.72; in test [10], 1.11. Also, the z-score in test [4] is -1.26 (inactive).
